Experimental data taken from publication PMC7862700, “An all-to-all approach to the identification of sequence-specific readers for epigenetic DNA modifications on cytosine”.

Experiments:
Assay in all cases: DAPPL (digital affinity profiling via proximity ligation, sequencing); 10 mM Tris-HCl pH 7.5, 50 mM NaCl, 1 mM DTT, 4% glycerol, room temperature, 30 min; GST-TFs on glutathione beads, 16-mer random dsDNA library, 0.1% formaldehyde crosslink after washing; high values mean tight binding
FEV = biological target: T1, FEV (Homo sapiens, UniProt Q99581 1-238); details: protein: recombinant; tags: N-terminal GST; dsDNA, one strand shown
T1 sequence: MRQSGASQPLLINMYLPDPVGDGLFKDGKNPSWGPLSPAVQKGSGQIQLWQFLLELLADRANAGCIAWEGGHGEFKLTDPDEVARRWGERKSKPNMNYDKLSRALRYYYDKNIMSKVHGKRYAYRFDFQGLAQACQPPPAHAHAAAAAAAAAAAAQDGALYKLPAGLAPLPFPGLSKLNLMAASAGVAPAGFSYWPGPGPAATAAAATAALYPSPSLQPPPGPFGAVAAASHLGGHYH
Procedure, shortened: (§1)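 Human transcription factors fused to GST were expressed in yeast, captured on glutathione beads, given DNA barcodes and pooled with a GST-only negative control. Pools were incubated with 200 nmole of a 16-mer random double-stranded DNA library in Tris/NaCl/DTT/glycerol buffer at room temperature for 30 min. They were then washed, crosslinked with 0.1% formaldehyde, proximity-ligated (BsaI/T4 ligase, 1 h, 37 °C), PCR-amplified and sequenced on an Illumina NextSeq500. Binding signal is each 6-mer's read frequency for a factor divided by its frequency for the GST control.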

ETV5 = ETV5 (Homo sapiens, UniProt P41161 1-510); details: protein: recombinant; tags: N-terminal GST; dsDNA, one strand shown
Chain of ETV5 (P41161 whole entry): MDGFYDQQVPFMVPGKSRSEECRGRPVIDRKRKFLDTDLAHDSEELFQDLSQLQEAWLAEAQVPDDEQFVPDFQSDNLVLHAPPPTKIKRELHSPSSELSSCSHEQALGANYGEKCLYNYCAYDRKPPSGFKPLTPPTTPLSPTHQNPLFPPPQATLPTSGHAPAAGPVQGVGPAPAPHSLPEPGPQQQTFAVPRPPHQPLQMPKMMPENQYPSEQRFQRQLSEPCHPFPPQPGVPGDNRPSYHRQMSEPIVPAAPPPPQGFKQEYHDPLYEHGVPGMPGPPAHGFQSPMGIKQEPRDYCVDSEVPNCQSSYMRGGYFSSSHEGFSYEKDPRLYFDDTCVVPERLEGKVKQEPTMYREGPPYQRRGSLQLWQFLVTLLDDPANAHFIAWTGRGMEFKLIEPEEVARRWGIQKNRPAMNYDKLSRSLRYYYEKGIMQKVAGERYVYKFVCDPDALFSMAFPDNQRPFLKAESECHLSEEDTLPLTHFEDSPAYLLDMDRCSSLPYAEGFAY
Procedure, shortened: as §1

HSF1 = HSF1 (Homo sapiens, UniProt Q00613 1-529); details: protein: recombinant; tags: N-terminal GST; chain copies: 3; dsDNA, one strand shown
Chain of HSF1 (Q00613 whole entry): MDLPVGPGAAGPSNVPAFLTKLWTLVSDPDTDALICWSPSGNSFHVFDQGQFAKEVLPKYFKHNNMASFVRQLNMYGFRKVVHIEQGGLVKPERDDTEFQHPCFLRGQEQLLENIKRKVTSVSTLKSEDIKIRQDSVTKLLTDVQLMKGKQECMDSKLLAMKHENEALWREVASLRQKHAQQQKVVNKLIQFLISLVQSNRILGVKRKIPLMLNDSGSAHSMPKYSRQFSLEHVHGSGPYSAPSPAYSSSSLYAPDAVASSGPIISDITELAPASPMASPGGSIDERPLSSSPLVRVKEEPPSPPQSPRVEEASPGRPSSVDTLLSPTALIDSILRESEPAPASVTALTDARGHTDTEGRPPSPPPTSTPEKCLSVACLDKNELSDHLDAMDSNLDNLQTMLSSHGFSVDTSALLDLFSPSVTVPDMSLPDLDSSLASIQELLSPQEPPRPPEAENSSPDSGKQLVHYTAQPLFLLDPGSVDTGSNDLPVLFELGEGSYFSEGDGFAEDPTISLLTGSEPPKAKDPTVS
Procedure, shortened: as §1

SPIC = biological target: T2, SPIC (Homo sapiens, UniProt Q8N5J4 1-248); details: protein: recombinant; tags: N-terminal GST; dsDNA, one strand shown
T2 sequence: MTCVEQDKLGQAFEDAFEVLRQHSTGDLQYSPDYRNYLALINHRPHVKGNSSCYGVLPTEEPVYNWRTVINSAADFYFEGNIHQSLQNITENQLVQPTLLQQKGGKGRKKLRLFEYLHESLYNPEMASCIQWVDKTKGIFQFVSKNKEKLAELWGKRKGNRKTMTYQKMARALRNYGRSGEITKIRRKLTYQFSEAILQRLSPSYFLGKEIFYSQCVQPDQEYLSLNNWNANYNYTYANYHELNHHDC
Procedure, shortened: as §1

ELF4 = ELF4 (Homo sapiens, UniProt Q99607 1-663); details: protein: recombinant; tags: N-terminal GST; dsDNA, one strand shown
Chain of ELF4 (Q99607 whole entry): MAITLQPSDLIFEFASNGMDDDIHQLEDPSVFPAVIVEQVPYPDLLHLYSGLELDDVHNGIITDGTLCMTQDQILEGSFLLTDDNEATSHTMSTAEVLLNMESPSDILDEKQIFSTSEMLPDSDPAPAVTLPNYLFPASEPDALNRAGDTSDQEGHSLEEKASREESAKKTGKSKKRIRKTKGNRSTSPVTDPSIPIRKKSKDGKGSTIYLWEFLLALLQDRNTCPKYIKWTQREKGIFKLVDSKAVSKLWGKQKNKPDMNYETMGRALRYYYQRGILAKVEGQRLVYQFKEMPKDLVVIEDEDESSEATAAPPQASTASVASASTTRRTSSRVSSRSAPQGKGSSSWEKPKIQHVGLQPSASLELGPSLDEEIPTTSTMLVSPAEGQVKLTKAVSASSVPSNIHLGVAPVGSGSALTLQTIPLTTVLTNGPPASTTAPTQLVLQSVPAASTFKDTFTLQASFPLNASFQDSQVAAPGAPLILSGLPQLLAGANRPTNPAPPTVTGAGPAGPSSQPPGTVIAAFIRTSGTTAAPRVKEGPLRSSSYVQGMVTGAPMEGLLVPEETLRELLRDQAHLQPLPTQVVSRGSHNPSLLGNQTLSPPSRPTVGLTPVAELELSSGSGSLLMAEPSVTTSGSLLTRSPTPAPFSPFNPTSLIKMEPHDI
Procedure, shortened: as §1

ELK4 = biological target: T3, ELK4 (Homo sapiens, UniProt P28324-2 1-405); details: protein: recombinant; tags: N-terminal GST; dsDNA, one strand shown
T3 sequence: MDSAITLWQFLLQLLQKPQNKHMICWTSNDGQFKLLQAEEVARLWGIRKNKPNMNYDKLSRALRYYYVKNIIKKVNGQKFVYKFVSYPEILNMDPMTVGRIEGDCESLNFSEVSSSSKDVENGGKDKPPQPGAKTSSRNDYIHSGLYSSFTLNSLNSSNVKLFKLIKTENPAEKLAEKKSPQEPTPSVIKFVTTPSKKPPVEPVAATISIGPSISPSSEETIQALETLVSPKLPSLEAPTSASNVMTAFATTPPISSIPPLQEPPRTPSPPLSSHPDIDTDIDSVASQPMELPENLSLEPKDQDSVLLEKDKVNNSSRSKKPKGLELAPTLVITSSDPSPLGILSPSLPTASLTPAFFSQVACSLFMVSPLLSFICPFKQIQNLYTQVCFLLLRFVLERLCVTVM
Procedure, shortened: as §1

ETV2 = biological target: T4, ETV2 (Homo sapiens, UniProt O00321 1-342); details: protein: recombinant; tags: N-terminal GST; dsDNA, one strand shown
T4 sequence: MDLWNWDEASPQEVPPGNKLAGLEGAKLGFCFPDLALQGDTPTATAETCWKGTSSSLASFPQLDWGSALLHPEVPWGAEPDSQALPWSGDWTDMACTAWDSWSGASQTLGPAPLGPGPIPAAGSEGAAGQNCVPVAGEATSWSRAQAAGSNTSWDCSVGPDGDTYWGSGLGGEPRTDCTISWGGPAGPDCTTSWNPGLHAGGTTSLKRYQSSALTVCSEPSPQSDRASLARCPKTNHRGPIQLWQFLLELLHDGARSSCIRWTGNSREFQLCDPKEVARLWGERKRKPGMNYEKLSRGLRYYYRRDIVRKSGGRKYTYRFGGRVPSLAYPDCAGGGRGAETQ
Procedure, shortened: as §1

ELF3 = biological target: T5, ELF3 (Homo sapiens, UniProt P78545 1-371); details: protein: recombinant; tags: N-terminal GST; dsDNA, one strand shown
T5 sequence: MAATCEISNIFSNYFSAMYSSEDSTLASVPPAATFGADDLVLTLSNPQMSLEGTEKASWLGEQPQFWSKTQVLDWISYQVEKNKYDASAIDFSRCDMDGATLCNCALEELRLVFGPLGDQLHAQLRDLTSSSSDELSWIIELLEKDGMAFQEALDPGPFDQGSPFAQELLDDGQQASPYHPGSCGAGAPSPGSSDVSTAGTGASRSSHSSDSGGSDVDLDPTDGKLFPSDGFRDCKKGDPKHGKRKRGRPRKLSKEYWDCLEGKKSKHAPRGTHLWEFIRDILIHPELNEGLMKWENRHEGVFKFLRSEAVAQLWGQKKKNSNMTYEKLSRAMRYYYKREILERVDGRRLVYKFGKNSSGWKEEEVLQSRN
Procedure, shortened: as §1

CRX = CRX (Homo sapiens, UniProt O43186 1-299); details: protein: recombinant; tags: N-terminal GST; dsDNA, one strand shown
Chain of CRX (O43186 whole entry): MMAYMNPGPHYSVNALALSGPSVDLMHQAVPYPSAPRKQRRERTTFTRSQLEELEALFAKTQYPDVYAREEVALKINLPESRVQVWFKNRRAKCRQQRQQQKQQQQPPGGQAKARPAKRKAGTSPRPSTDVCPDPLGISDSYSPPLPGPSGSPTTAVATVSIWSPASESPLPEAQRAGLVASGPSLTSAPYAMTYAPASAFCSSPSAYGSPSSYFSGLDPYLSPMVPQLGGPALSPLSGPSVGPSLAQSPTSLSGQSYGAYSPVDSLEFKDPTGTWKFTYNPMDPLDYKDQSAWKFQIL
Procedure, shortened: as §1

ACTCTC
binding signal (FEV): 1.42 fold enrichment (6-mer frequency, TF over GST control) | binding signal (ETV5): 1.42 fold enrichment (6-mer frequency, TF over GST control) | binding signal (HSF1): 1.55 fold enrichment (6-mer frequency, TF over GST control) | binding signal (SPIC): 1.47 fold enrichment (6-mer frequency, TF over GST control) | binding signal (ELF4): 1.49 fold enrichment (6-mer frequency, TF over GST control) | binding signal (ELK4): 1.55 fold enrichment (6-mer frequency, TF over GST control) | binding signal (ETV2): 1.39 fold enrichment (6-mer frequency, TF over GST control) | binding signal (ELF3): 1.88 fold enrichment (6-mer frequency, TF over GST control) | binding signal (CRX): 1.31 fold enrichment (6-mer frequency, TF over GST control)
